This is a sample that favours compounds with a hit; in the whole collection about 17% have one here.
HepG2 viability = qHTS for Inhibitors of TGF-b: Cytotox Counterscreen. 410,000 tested, 0.76% active. AID 588856, 2011. Potency, µM (top dose mostly 46.1 µM), for the others: top-dose activity change, negative = cytotoxicity, hits mostly cytotoxic. HepG2 CAGA-GFP viability, ATP luminescence, 18 h
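CellTiter-Glo luminescence gave cytotoxicity after 18 hours at 37 degrees C. The cells were HepG2 CAGA-GFP in 1% FBS DMEM, stimulated with 500 pg/mL TGF-beta after compound addition. %Activity was normalised to no-cell wells (complete cell-killing) and DMSO (no toxicity), and curves were fitted and classified.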
HT1080-NT tox = qHTS for induction of synthetic lethality in tumor cells producing 2HG: qHTS for the HT-1080-NT fibrosarcoma cell line; HT-1080-NT fibrosarcoma viability, CellTiter-Glo ATP luminescence, 48 h; Potency, µM (top dose mostly 46.1 µM), for inactives: at the top dose activity, negative = less viability, usual class: cytotoxic; 360,000 tested, 1.6% active;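 further: NT is the 2HG producing partner of a matched IDH1 knockdown line; 0% = DMSO-treated cells and -100% = media-only wells without cells; nearly all actives have a fitted effect of over 55% in size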
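Toxicity toward the 2HG-producing NT line was scored as %Activity, normalised to DMSO and no-cell wells, from CellTiter-Glo luminescence after 48 hours' treatment.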
DT40 TDP1 CPT = qHTS for Inhibitors of human tyrosyl-DNA phosphodiesterase 1 (TDP1): qHTS in cells in presence of CPT; AID 686979, 2013; chicken DT40 Tdp1-/-;hTDP1 cells + 20 nM CPT, ATP luminescence, 48 h; 420,000 tested, 12% active; Potency, µM (top dose mostly 46.2 µM), for the others: at the top dose activity change, negative = growth inhibition, hits mostly inhibitors; further: on the % scale 0 is the no-effect control and ±100 the full control effect; nearly all actives have a fitted effect of over 55% in size
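Chicken DT40 Tdp1-/- cells complemented with human TDP1, 400 cells/well, exposed to compounds plus 20 nM camptothecin for at least 48 h at 37 C; viability read as ATP content by CellTiter-Glo luminescence.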
TDP1 cell noCPT = qHTS for Inhibitors of human tyrosyl-DNA phosphodiesterase 1 (TDP1): qHTS in cells in absence of CPT | DT40 Tdp1-/- hTDP1 cells, no CPT, ATP luminescence, 48 h | Potency, µM (series often up to 46.2 µM), without a hit: at the top dose activity change, negative = growth inhibition, most hits filed as inhibitors | 420,000 tested, 15% active; further: on the % scale 0 is the no-effect control and ±100 the full control effect; nearly all actives have a fitted effect of over 55% in size
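Readout: luminescence from CellTiter-Glo after 30 min in the dark at RT. Cells: DT40 Tdp1-/- with stable hTDP1, 400/well. Exposure: compounds alone, ≥48 hr, 37 °C.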
TGFb inhibitor = qHTS for Inhibitors of TGF-b; HepG2 CAGA-GFP TGF-b/SMAD3 reporter, GFP fluorescence, 18 h; TGF-beta stimulated, 500 pg/mL final; Potency, µM (titrated, usually from 46.1 µM), for inactives: top-dose activity, negative = inhibition, hits mostly inhibitors; 410,000 tested, 1.2% active; AID 588855, 2011; further: on the % scale 0 is the no-effect control and ±100 the full control effect; nearly all actives have a fitted effect of over 65% in size
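Inhibition was scored as loss of TGF-beta-induced (500 pg/mL final, 18 hours, 37 degrees C) GFP in HEPG2 cells carrying a CAGA-GFP reporter, in DMEM with 1% FBS. Well GFP was summed per cell; Activity was normalised to unstimulated and stimulated DMSO wells, then concentration-response fitting.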
HT1080 IDH1KD tx = qHTS for induction of synthetic lethality in tumor cells producing 2HG: qHTS for the HT-1080-IDH1KD cell line. 360,000 tested, 2% active. HT-1080 IDH1 knockdown viability, ATP luminescence, 48 h. AID 686971, 2013. Potency, µM (titrated, usually from 46.1 µM), inactives show at the top dose activity, negative = toxicity, hits mostly cytotoxic;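 further: 0% = DMSO wells and -100% = cell-free medium wells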
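Assay cells: HT-1080 with IDH1 knockdown, 750 per well, RPMI/5% FBS. Exposure: 48 h at 37 °C following 2 h pre-incubation. Read: CellTiter-Glo luminescence; fitted concentration-response, curve class assigned.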
Starred values were filed as active, the others as inactive; u = inconclusive; x = no result given. The call rests on the fitted dose curve; in most records, active means well fitted curve in the direction sought with a large enough effect; inconclusive means small, poorly fitted or top-dose-only effect, or another doubt; inactive means no such curve, though single readings can be large; an effect the other way counts as inactive or inconclusive. Potency means the concentration at half of the fitted maximal effect.

SMILES	HepG2 viability	HT1080-NT tox	DT40 TDP1 CPT	TDP1 cell noCPT	TGFb inhibitor	HT1080 IDH1KD tx
COc1cc2c(cc1OC)CN(c1ccc(-c3ccccc3OC)nn1)CC2	-21%	2%	u	23µM*	-18%	-12%
COc1cc(-c2nnc(SCC(=O)c3cc(C)n(CC4CCCO4)c3C)o2)cc(OC)c1OC (stereo unspecified)	-23%	-2%	21µM*	u	-2%	-6%
Cc1ccc(C(=O)NCC2CCCN2S(=O)(=O)c2ccc(C)cc2)cc1 (stereo unspecified)	-11%	-22%	u	u	-19%	-23%
CCN(C(=O)c1ccc2c(=O)n3c(nc2c1)CCCCC3)c1cc(C)ccc1C	-14%	x	u	u	x	x
Nc1c(C(=O)NCc2ccco2)c2nc3ccccc3nc2n1CCc1ccc(F)cc1	-103%	u	21µM*	18µM*	16µM*	u
NC(=O)c1c(N)[nH]c(C(=O)c2ccccc2)c1-c1ccccc1Br	x	21%	u	18µM*	x	12%
O=C1CC(c2ccccc2)Cc2[nH]c(=O)c(-c3nc(-c4ccc(F)cc4)cs3)cc21 (stereo unspecified)	2%	x	5.2µM*	3.3µM*	u	x
O=C(Nc1ncccc1O)c1ccc(S(=O)(=O)Nc2ccccc2)cc1	-19%	13µM*	5.2µM*	5.2µM*	-6%	9.2µM*
O=S(=O)(Nc1nc(-c2sccc2Cl)cs1)c1cc(Cl)ccc1Cl	-92%	-16%	-22%	-22%	11µM*	-28%
O=C(NC(Cc1ccccc1)C(=O)N1CCCCCC1)c1ccccc1 (stereo unspecified)	4%	19%	-19%	u	3%	15%
CCOc1ccccc1-c1cc(C(=O)N/N=C/c2ccc3c(c2)OCO3)c2ccccc2n1	4%	-7%	12µM*	9.2µM*	-3%	-21%
COCCCn1c(=N)c(C(=O)NCc2ccco2)cc2c(=O)n3ccccc3nc21	9%	x	-1%	-28%	0%	x
CCN1C(C(=O)c2ccccc2)=C(OC(=O)COc2ccc(C)cc2)c2ccccc2S1(=O)=O	-4%	x	u	16µM*	-26%	x
COc1ccc(C2=CC(c3ccc(F)cc3)n3ncc(C(=O)Nc4ccc(C)cc4)c3N2)cc1 (stereo unspecified)	-31%	x	u	u	u	x
CSc1nc(N(C)NC(=O)c2ccccc2)c2ccccc2n1	3%	0.58µM*	0.58µM*	0.52µM*	-7%	0.58µM*
Cc1cccc(C)c1NC(=O)C1(C)CSCC(=O)N1CCc1ccccc1F (stereo unspecified)	x	-14%	-19%	u	x	-8%
C/C(=N\Nc1ccc(S(N)(=O)=O)cc1[N+](=O)[O-])c1ccc2c(c1)OCO2	-19%	u	-28%	15µM*	-23%	u
CN(C1(C)CCS(=O)(=O)C1)S(=O)(=O)c1ccc2ccccc2c1 (stereo unspecified)	-9%	-7%	-12%	-23%	-9%	-2%
COCCCNC(=O)CC1C[C@H](C(=O)N(C(C)C)C(C)C)[C@@]2(C)c3[nH]c4ccccc4c3CCN2C1=O (stereo partly specified)	12%	7%	-38%	u	-13%	20%
O=C(CNCCC1=CCCCC1)Nc1ccc(N2CCCCCC2)cc1	-108%	u	21µM*	21µM*	16µM*	u
CSCCC(NC(=O)c1ccco1)C(=O)N1CCN(c2ccccc2O)CC1 (stereo unspecified)	-6%	2%	-14%	u	-7%	4%
COc1ccc(-c2nn(C)c3sc(C(=O)NCc4ccco4)cc23)cc1OC	14%	u	u	21µM*	0%	21%
CC(OC(=O)/C=C/c1cccc(F)c1)C(=O)NC1CCCCC1C (stereo unspecified)	17%	8%	-7%	1%	23%	6%
CC(NC(=O)c1nn(C)c2c1CSc1ccccc1-2)c1ccccc1 (stereo unspecified)	-27%	x	u	u	u	x
Cc1cccc(/C=N/NC(=O)c2cc(C)nc3ccccc23)n1	-1%	15%	u	u	31%	0%
SMILES	HepG2 viability	HT1080-NT tox	DT40 TDP1 CPT	TDP1 cell noCPT	TGFb inhibitor	HT1080 IDH1KD tx
O=C(CSc1nc2nc(-c3cccs3)cc(C(F)(F)F)c2c(=O)[nH]1)Nc1c(F)c(F)c(F)c(F)c1F	-18%	12µM*	u	u	-16%	-11%
COc1ccc(CCNC(=O)c2cc3c(=O)oc4ccc(C)cc4c3s2)cc1OC	1%	x	u	u	-1%	x
CCOC1CCCc2oc(-c3ccc(OC)cc3)c(C(=O)NCCCCO)c21 (stereo unspecified)	x	-1%	-8%	-21%	x	14%
O=C(NCCCN1CCCC1=O)C(=O)NCC1OCCCN1S(=O)(=O)c1ccccc1 (stereo unspecified)	17%	-1%	-3%	-9%	6%	-1%
Cc1oc(-c2cccs2)nc1CNC[C@H]1O[C@@H](n2cnc3c(N)ncnc32)[C@H](O)[C@@H]1O	-4%	15%	-19%	-19%	-2%	9%
Cc1cc(C)c(OCCn2ccnc2)c(C)c1	4%	-3%	6.5µM*	5.2µM*	-7%	-12%
CCN1CCN(c2nnc(-n3cccc3C(=O)NCc3ccccc3OC)s2)CC1	2%	x	16µM*	u	-19%	x
COc1ccc(C(c2nnnn2Cc2ccccc2)N2CCN(c3nc4ccccc4s3)CC2)cc1OC (stereo unspecified)	-3%	-20%	u	18µM*	-3%	-17%
CCCCOc1ccc(C(=O)Nc2ccc(CN3CCOCC3)cc2)cc1	-4%	3%	13µM*	u	-18%	1%
CCN(C[C@H]1N[C@@](CC)(C(=O)OC)[C@H]2C(=O)N(Cc3ccccc3)C(=O)[C@@H]12)S(=O)(=O)c1ccc(-c2ccccc2)cc1	-14%	5%	u	u	4%	2%
CCOc1ccccc1NC(=O)C(OC(=O)c1ccc(NC(=O)CC#N)cc1)c1ccccc1 (stereo unspecified)	0%	-7%	-26%	u	-8%	-14%

Compound activity from PubChem.
